Assay results: PubChem BioAssay (Tox21)
Inconclusive results are not listed. The source made the active and inactive calls. Unless noted, calls come from the whole dose curve; as a rule, active = well fitted curve in the direction sought with a large enough effect in the repeat runs; inconclusive = weak or mixed curves; inactive = no such curve, though single readings can be large; an effect the other way counts as inactive or inconclusive.

How the values were obtained:
[1] = qHTS RealTime-Glo MT Cell Viability Assay in HEK293 cells - 8 hour (AID 1224887); note: top concentration of the series differs between compounds; nearly all actives have a fitted effect of over 50% in size
Method in brief: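 600 cells/well were plated with the nonlytic NanoLuc/prosubstrate reagent, pre-incubated 5 h, then given 23 nL of compound in DMSO. Incubation at 37 C for 40 h, with luminescence from viable-cell-reduced substrate read repeatedly from 0 h.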

[2] = A CellTox Green Cytotoxicity Assay to monitor cytotoxicity in HEK293 cells - 16 hour (AID 1224888); note: nearly all actives have a fitted effect of over 35% in size
Method in brief: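 HEK293 cells, 600/well, were preincubated 5 hours and then exposed to compounds at 37 C for up to 40 hours. A cell-impermeant cyanine dye staining dead-cell DNA was read by fluorescence at 0, 8, 16, 24, 32 and 40 h time points.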

[3] = A CellTox Green Cytotoxicity Assay to monitor cytotoxicity in HepG2 cells - 8 hour (AID 1224890); note: nearly all actives have a fitted effect of over 45% in size
Method in brief: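 HepG2 cells, 600/well, preincubated 5 h with CellTox Green dye, then exposed to Tox21 compounds in DMSO at 37 C for up to 40 h. Dead-cell DNA fluorescence read at the indicated time point.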

[4] = qHTS assay to identify small molecule antagonists of the estrogen receptor alpha (ER-alpha) signaling pathway using the BG1 cell line in the presence of 0.1 nM 17-beta-estradiol - cell viability counter screen (AID 1259241); note: nearly all actives have a fitted effect of over 40% in size
Method in brief: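 In this screen, hormone-deprived VM7Luc4E2 cells were seeded at 4,000 per well, dosed with compound and 0.1 nM estradiol final, and incubated 22 hr at 37C and 5% CO2; fluorogenic live-cell protease signal reported viability.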

[5] = qHTS assay to identify small molecule antagonists of the androgen receptor (AR) signaling pathway using the MDA cell line in the presence of 0.5 nM R1881 - cell viability counter screen (AID 1259242); note: nearly all actives have a fitted effect of over 45% in size
Method in brief: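 MDA-kb2 cells (MMTV-luciferase, AR/GR responsive) were treated with compounds plus 0.5 nM R1881 (final) for 16 hr at 37C, 0% CO2. Viability was then read in the same wells as live-cell protease fluorescence (CellTiter-Fluor, 30 min).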

[6] = target: Estrogen receptor (Homo sapiens) (UniProt P03372); assay: qHTS assay to identify small molecule antagonists of the estrogen receptor alpha (ER-alpha) signaling pathway using the BG1 cell line in the presence of 0.1 nM 17-beta-estradiol (AID 1259244); note: nearly all actives have a fitted effect of over 50% in size
Method in brief: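 VM7Luc4E2 cells (endogenous full-length ER-alpha, 4×ERE-luciferase), kept 5 days in phenol red-free, charcoal-stripped FBS medium; 4,000 cells/well. Compounds added with 0.1 nM (final) 17beta-estradiol, 22 hr at 37C; luminescence read with ONE-Glo after 30 min.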

[7] = qHTS assay to identify small molecule HDAC inhibitors (AID 1259364); note: top concentration of the series differs between compounds; nearly all actives have a fitted effect of over 45% in size
Method in brief: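 Wild-type HCT-116 cells, plated overnight at 37 C, exposed to compounds 2 hr at 37 C; luminogenic HDAC-Glo substrate then added 30 min at room temperature. Luminescence reports relative endogenous class I/II HDAC activity.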

[8] = qHTS assay to identify small molecule HDAC inhibitors - cell viability counter screen (AID 1259365); note: series mostly up to about 92 µM; nearly all actives have a fitted effect of over 50% in size
Method in brief: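 Measured quantity is CellTiter-Glo luminescence from wild-type HCT-116 cells after compound incubation of 2hr at 37C, 5% CO2; reagent developed 30min at room temperature.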

[9] = qHTS assay to identify small molecule agonists of the sonic hedgehog signaling (Shh) pathway - cell viability counter screen (AID 1259366); note: nearly all actives have a fitted effect of over 50% in size
Method in brief: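 In quantitative high-throughput format, 3T3 Gli1-Luc cells were exposed to compounds for 24hr and multiplexed for viability using CellTiter-Fluor, incubated 1hr at 37C before the fluorescence read.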

[10] = qHTS assay to identify small molecule antagonists of the sonic hedgehog signaling (Shh) pathway - cell viability counter screen (AID 1259367); note: nearly all actives have a fitted effect of over 55% in size
Method in brief: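 Cells: 3T3 Gli1-Luc, 2,000/well, 4 hr pre-incubation. Compounds in DMSO, then conditioned medium. Incubation 24 hr, 37C, 5% CO2. CellTiter-Fluor at 23 hr, 1 hr, fluorescence.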

[11] = qHTS assay to identify small molecule agonists of the sonic hedgehog signaling (Shh) pathway (AID 1259368; calls by dose curve;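 note: NIH/3T3-derived 3T3Gli1-Luc cells carrying a stable Gli1-driven firefly luciferase reporter; series mostly up to about 92 µM; nearly all actives have a fitted effect of over 15% in size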)
Method in brief: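 NIH/3T3-derived 3T3Gli1-Luc cells with stably integrated Gli1-driven firefly luciferase, 2,000 cells/well, compounds added after 4 hr. Incubated 24 hr at 37C, 5% CO2; luminescence read after 30 min with luciferase reagent at room temperature.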

[12] = qHTS assay to identify small molecule antagonists of the sonic hedgehog signaling (Shh) pathway (AID 1259369; calls by dose curve; note: nearly all actives have a fitted effect of over 45% in size)
Method in brief: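 NIH/3T3-derived Gli1-Luc reporter cells plated 4 h, dosed with compound, then stimulated with conditioned medium for 24 h at 37 C. Firefly luciferase luminescence read after 30 min with detection reagent at room temperature.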

[13] = target: Estrogen receptor beta (Homo sapiens) (UniProt Q92731); assay: qHTS assay to identify small molecule agonists of the estrogen receptor beta (ER-beta) signaling pathway (AID 1259377; active = well fitted activation curve with a large enough effect in the signal ratio in the repeat runs, not every such curve was filed as active; the % refers to the signal ratio)
Method in brief: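 Reporter cells (HEK293T, ER-beta-UAS-bla) receive compounds or DMSO after a 6 hr pre-incubation. They then incubate 16 hr at 37C/5% CO2, and fluorescence from LiveBLAzer B/G substrate is measured after 2 hours at room temperature.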

[14] = target: Estrogen receptor beta (Homo sapiens) (UniProt Q92731); assay: qHTS assay to identify small molecule antagonists of the estrogen receptor beta (ER-beta) signaling pathway (AID 1259378; active = well fitted inhibition curve with a large enough effect in the signal ratio in the repeat runs, not every such curve was filed as active; the % refers to the signal ratio)
Method in brief: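 Antagonist mode: compounds added to beta-lactamase reporter HEK293T ER-beta-UAS cells stimulated with E2 (1nM final), 16 hr at 37C. LiveBLAzer B/G FRET substrate, 2 hours room temperature, fluorescence read-out.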

[15] = qHTS assay to identify small molecule agonists of the androgen receptor (AR) signaling pathway in the presence of an antagonist - cell viability counter screen (AID 1259379);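 note: MDA-kb2 human breast cancer cells carrying an MMTV luciferase reporter; series mostly up to about 92 µM; nearly all actives have a fitted effect of over 25% in size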
Method in brief: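 MDA-kb2 cells (MMTV-luciferase, AR/GR), 3,000/well, 5 h attachment, then 3.0 µM nilutamide (final) and compounds at 15 concentrations. Viability by CellTiter-Fluor fluorescence after 16 h at 37 °C, 0% CO2, in the reporter wells.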

[16] = qHTS assay to identify small molecule agonists of the estrogen receptor beta (ER-beta) signaling pathway - cell viability counter screen (AID 1259380); note: nearly all actives have a fitted effect of over 30% in size
Method in brief: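 ER-beta-UAS-bla HEK293T cells in medium with 2% charcoal-stripped FBS, pre-incubated 6 hr, then treated 16 hr at 37C. Cytotoxicity read in the same wells by CellTiter-Glo luminescence after 30 min at room temperature.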

[17] = qHTS RealTime-Glo MT Cell Viability Assay in HepG2 cells - 0 hour (AID 1224889); note: nearly all actives have a fitted effect of over 50% in size
Method in brief: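 Cells + NanoLuc/prosubstrate dispensed (600 cells/well) → 5 h at 37 C/5% CO2 → compounds in DMSO transferred → 40 h incubation at 37 C, luminescence read at 0, 8, 16, 24, 32, 40 h.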

[18] = qHTS assay to identify small molecule phospholipidosis (PLD) inducers (AID 1259344; active = well fitted curve in the direction sought with a large enough effect; an effect the other way counts as inactive or inconclusive)
Method in brief: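 Phospholipidosis is scored by imaging LipidTOX-stained pits in HepG2 cells exposed to compound for 24 h at 37 C; pit counts and integrated intensities per well and per cell serve as outputs.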

[19] = target: Androgen receptor (Homo sapiens) (UniProt P10275); assay: qHTS assay to identify small molecule antagonists of the androgen receptor (AR) signaling pathway using the MDA cell line in the presence of 0.5 nM R1881 (AID 1259243); note: nearly all actives have a fitted effect of over 50% in size
Method in brief: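 MDA-kb2 cells (MMTV-luciferase, responsive to AR and GR) at 3,000/well, rested 5 h at 37C, 0% CO2, then given compounds plus 0.5 nM R1881 (final) for 16 hr. Luciferase read with ONE-Glo after 30 min at room temperature.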

[20] = target: Androgen receptor (Homo sapiens) (UniProt P10275); assay: qHTS assay to identify small molecule agonists of the androgen receptor (AR) signaling pathway in the presence of an antagonist (AID 1259381; calls by dose curve; note: nearly all actives have a fitted effect of over 15% in size)
Method in brief: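 MDA-kb2 cells carrying MMTV-luciferase (AR/GR responsive), 3,000 cells/well, co-treated with 3.0 uM nilutamide final. Compounds at 15 concentrations, 16 hr at 37C without CO2. Luciferase luminescence read after 30 min with ONE-Glo.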

Measured: Potency

Sequence of Androgen receptor (Homo sapiens) (P10275 whole entry, looked up): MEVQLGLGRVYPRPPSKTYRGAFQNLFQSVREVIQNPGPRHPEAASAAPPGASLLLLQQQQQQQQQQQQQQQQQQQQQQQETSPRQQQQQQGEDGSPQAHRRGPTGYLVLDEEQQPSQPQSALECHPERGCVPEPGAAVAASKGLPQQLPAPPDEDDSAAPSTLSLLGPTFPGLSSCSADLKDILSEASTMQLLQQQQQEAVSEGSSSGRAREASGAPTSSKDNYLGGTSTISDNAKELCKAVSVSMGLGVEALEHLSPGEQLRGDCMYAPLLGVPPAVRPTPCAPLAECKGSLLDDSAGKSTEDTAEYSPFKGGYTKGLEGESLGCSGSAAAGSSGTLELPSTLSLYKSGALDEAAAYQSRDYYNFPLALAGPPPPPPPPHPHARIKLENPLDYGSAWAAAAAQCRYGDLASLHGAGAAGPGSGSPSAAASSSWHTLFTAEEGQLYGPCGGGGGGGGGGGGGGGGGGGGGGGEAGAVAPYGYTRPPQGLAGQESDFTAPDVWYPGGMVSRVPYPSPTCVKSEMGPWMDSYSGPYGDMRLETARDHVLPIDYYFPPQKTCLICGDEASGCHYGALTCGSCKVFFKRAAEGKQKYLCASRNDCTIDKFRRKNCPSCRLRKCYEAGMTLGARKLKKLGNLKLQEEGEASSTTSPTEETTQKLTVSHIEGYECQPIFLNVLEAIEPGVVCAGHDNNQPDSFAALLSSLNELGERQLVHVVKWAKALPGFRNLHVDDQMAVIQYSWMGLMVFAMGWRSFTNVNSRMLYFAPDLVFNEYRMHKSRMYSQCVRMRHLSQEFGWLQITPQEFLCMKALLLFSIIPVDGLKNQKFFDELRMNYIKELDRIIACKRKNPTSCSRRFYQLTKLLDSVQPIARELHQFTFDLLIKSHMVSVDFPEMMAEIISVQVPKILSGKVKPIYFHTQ
Sequence of Estrogen receptor beta (Homo sapiens) (Q92731 whole entry, looked up): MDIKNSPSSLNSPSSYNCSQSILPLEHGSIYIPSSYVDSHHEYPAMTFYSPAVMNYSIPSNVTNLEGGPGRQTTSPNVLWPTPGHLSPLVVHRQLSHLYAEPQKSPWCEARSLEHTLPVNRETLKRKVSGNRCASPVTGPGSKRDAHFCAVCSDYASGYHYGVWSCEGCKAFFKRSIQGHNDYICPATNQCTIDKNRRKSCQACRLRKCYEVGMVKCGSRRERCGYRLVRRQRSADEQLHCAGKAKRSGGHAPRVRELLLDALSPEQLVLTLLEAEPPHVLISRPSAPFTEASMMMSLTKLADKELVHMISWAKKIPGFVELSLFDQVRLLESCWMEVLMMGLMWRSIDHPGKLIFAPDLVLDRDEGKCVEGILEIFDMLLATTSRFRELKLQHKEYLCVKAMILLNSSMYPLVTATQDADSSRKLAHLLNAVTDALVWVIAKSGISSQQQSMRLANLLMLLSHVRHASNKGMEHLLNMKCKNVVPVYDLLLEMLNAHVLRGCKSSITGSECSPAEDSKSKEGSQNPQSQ
Sequence of Estrogen receptor (Homo sapiens) (P03372 whole entry, looked up): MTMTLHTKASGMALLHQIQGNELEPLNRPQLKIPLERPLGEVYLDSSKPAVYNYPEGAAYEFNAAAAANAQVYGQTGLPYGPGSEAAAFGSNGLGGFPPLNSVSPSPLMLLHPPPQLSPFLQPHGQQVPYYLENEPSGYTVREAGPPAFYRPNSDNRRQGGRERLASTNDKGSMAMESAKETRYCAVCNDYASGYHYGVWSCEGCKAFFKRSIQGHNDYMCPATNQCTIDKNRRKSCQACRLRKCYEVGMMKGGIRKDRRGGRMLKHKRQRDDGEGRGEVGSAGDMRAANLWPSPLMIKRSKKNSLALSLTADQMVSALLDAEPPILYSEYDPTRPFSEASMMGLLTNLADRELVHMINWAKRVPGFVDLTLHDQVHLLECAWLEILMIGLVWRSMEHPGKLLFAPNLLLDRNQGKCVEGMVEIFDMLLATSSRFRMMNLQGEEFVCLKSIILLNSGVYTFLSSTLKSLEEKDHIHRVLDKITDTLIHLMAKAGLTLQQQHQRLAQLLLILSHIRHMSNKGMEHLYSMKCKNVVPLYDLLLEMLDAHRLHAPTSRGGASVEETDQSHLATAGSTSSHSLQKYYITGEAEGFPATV

CC(C)Nc1ccccc1
inactive: [1] | [2] | [3] | [4] | [5] | [6] | [7] | [8] | [9] | [10] | [11] | [12] | [13] | [14] | [15] | [16]

O=C(O)[C@H](O)c1ccccc1
inactive: [1] | [17] | [3] | [4] | [5] | [6] | [18] | [7] | [8] | [9] | [10] | [11] | [12] | [15] | [16]

CC(C)(CO)C(O)C(=O)NCCCO (stereo not given)
inactive: [1] | [17] | [3] | [4] | [5] | [6] | [7] | [8] | [9] | [10] | [11] | [12] | [13] | [14] | [15] | [16]

CCCCCc1cccc(=O)o1
inactive: [1] | [17] | [3] | [4] | [5] | [6] | [7] | [8] | [9] | [10] | [11] | [12] | [13] | [14] | [15] | [16]

C=CC(=O)OCC1CCCO1 (stereo not given)
inactive: [1] | [2] | [3] | [4] | [5] | [6] | [7] | [8] | [9] | [10] | [11] | [12] | [13] | [14] | [15] | [16]

COP(=O)(O)OP(=O)(O)OC
inactive: [1] | [17] | [3] | [4] | [5] | [6] | [7] | [8] | [9] | [10] | [11] | [12] | [13] | [14] | [15] | [16]

CC(=O)c1cc(C)oc1C
inactive: [1] | [17] | [3] | [4] | [5] | [19] | [7] | [8] | [9] | [10] | [11] | [12] | [13] | [14] | [15] | [20]

CN(C)CCCCl
inactive: [1] | [2] | [3] | [4] | [5] | [6] | [7] | [8] | [9] | [10] | [11] | [12] | [15]

CC(=O)CC(=O)Nc1ccc(C)cc1C
inactive: [1] | [17] | [3] | [4] | [5] | [19] | [8] | [9] | [10] | [11] | [13] | [14] | [15] | [16] | [20]

CC1=NN(c2ccc(S(=O)(=O)O)cc2)C(=O)C1
inactive: [1] | [2] | [3] | [4] | [5] | [7] | [8] | [9] | [10] | [11] | [12] | [15] | [16]

C=CC/C=C/C
inactive: [1] | [2] | [3] | [4] | [5] | [6] | [7] | [8] | [9] | [10] | [11] | [12] | [14] | [15] | [16]

CC(C)NCC(O)c1ccc2ccccc2c1 (stereo not given)
inactive: [1] | [2] | [3] | [4] | [5] | [18] | [7] | [8] | [9] | [10] | [11] | [12] | [13] | [14] | [15] | [16]

COC(C)(OC)OC
inactive: [1] | [2] | [3] | [4] | [19] | [6] | [8] | [9] | [10] | [11] | [12] | [15] | [16] | [20]

O=C(CCCCC(=O)Nc1c(I)cc(I)c(C(=O)O)c1I)Nc1c(I)cc(I)c(C(=O)O)c1I
inactive: [1] | [17] | [3] | [4] | [5] | [6] | [18] | [7] | [8] | [9] | [10] | [11] | [12] | [15] | [16]

Cc1ccc(C(C)NC(=O)[C@@H](NC(=O)OC(C)C)C(C)C)cc1 (stereo not given in full)
inactive: [1] | [2] | [3] | [4] | [5] | [7] | [8] | [9] | [10] | [11] | [12] | [15] | [16]

CCN(CC)CCN
inactive: [1] | [17] | [3] | [4] | [5] | [6] | [7] | [8] | [9] | [10] | [11] | [12] | [13] | [14] | [15]
